According to the supplement of paper PMC10849652:
Of roughly 7,900 targets only a part is listed; those with a hit were picked by preference. About 0.6% of all pairs of compound and target were hits.

Legend:
Assay in all cases: log2 fold change, soluble protein after heating vs DMSO (PISA); higher = thermal stabilisation; K562 cells, 10 uM, 30 min; active = over 0.2 and 3.5 SD of the protein, either way, in both replicates (recomputed)
[1] = compound: Cc1ccc(NC(=O)c2ccc(CN3CC[C@H](N(C)C)C3)c(C(F)(F)F)c2)cc1Nc1nccc(-c2cncnc2)n1 [bafetinib]
Procedure, shortened: (§1)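 K562 cells at 2×10^6 cells/mL were treated with 10 μM compound for 30 min. Aliquots were heated for 3 min across 48°C-58°C, pooled, and extracted in PBS with 0.5% NP-40 at 4°C; soluble protein was the supernatant after 21,000xg for 90 min. Soluble protein was quantified by TMTpro 16plex LC-MS/MS with channel sums equalised, and reported as log2 fold change in thermal stability against DMSO controls, with values from duplicates.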

[2] = compound: Cc1cccc(CC(=O)N2CCc3c2ccc(-c2cn(C)c4ncnc(N)c24)c3F)n1
Procedure, shortened: as §1

[3] = compound: Cc1cn(-c2cc(NC(=O)c3ccc(C)c(Nc4nccc(-c5cccnc5)n4)c3)cc(C(F)(F)F)c2)cn1 [nilotinib]
Procedure, shortened: as §1

[4] = compound: Cc1nc(Nc2n[nH]c3c2CN(C(=O)N[C@H](CN(C)C)c2ccccc2)C3(C)C)c2sccc2n1
Procedure, shortened: as §1

[5] = compound: Cc1nc(Nc2ncc(C(=O)Nc3c(C)cccc3Cl)s2)cc(N2CCN(CCO)CC2)n1 [dasatinib]
Procedure, shortened: as §1

[6] = compound: Cc1ncc(-c2ccnc(Nc3ccc(S(C)(=O)=O)cc3)n2)n1C(C)C
Procedure, shortened: as §1

[7] = compound: Cn1cc(-c2ccc3c(c2)CCN3C(=O)Cc2cccc(C(F)(F)F)c2)c2c(N)ncnc21
Procedure, shortened: as §1

[8] = compound: Cn1cc(-c2ccc3nnc(C(F)(F)c4ccc5ncccc5c4)n3n2)cn1
Procedure, shortened: as §1

[9] = compound: Cn1cncc1[C@@](N)(c1ccc(Cl)cc1)c1ccc2c(c1)c(-c1cccc(Cl)c1)cc(=O)n2C [tipifarnib]
Procedure, shortened: as §1

[10] = compound: FC(F)(F)c1ccc(/C=C/c2nc(COc3ccc(CCCCn4ccnn4)cc3)co2)cc1 [mubritinib]
Procedure, shortened: as §1

[11] = compound: NC(=O)Nc1cc(-c2cccc(F)c2)sc1C(=O)N[C@H]1CCCNC1
Procedure, shortened: as §1

[12] = compound: NC(=O)c1cnc(N[C@@H]2CCCC[C@@H]2N)nc1Nc1cccc(-n2nccn2)c1
Procedure, shortened: as §1

[13] = compound: NC1(c2ccc(-c3nc4ccn5c(=O)[nH]nc5c4cc3-c3ccccc3)cc2)CCC1
Procedure, shortened: as §1

[14] = compound: NCC(=O)Nc1ccc(-n2nc(C(F)(F)F)cc2-c2ccc3c(ccc4ccccc43)c2)cc1
Procedure, shortened: as §1

[15] = compound: Nc1ccccc1NC(=O)c1ccc(CNC(=O)OCc2cccnc2)cc1 [entinostat]
Procedure, shortened: as §1

[16] = compound: O=C(CCCCCCC(=O)Nc1ccccc1)NO [vorinostat]
Procedure, shortened: as §1

[17] = compound: O=C(CCCCCCNC(=O)c1cnc(N(c2ccccc2)c2ccccc2Cl)nc1)NO [citarinostat]
Procedure, shortened: as §1

[18] = compound: O=C(O)c1ccc2c(c1)nc(Nc1cccc(Cl)c1)c1ccncc12 [silmitasertib]
Procedure, shortened: as §1

[19] = compound: O=C1NC(=O)C(c2cnc3ccccn23)=C1c1cn2c3c(cc(F)cc13)CN(C(=O)N1CCCCC1)CC2
Procedure, shortened: as §1

[20] = compound: c1cc(OCCN2CCCCC2)cc(-c2n[nH]c3ccc(-c4nnc[nH]4)cc23)c1
Procedure, shortened: as §1

Measured: log2 fold change

PPOX (UniProt P50336)
Chain of UniProt P50336 (P50336 whole entry, looked up): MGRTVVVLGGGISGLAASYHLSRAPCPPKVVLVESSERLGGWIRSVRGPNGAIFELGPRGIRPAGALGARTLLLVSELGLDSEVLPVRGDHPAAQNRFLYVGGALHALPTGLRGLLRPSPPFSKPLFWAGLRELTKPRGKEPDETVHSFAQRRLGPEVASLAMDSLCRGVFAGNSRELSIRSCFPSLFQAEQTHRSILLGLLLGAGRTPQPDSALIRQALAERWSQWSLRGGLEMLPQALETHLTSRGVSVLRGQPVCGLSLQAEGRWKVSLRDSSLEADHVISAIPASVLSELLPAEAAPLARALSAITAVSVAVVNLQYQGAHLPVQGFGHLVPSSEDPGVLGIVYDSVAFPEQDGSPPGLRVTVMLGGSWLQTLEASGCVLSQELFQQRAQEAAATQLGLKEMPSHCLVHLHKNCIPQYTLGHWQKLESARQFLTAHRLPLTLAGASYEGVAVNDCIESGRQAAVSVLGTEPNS
inactive: [1] -0.031 | [2] -0.013 | [3] 0.494 | [4] 0.027 | [5] 0.208 | [6] -0.015 | [7] 0.192 | [8] 0.086 | [9] 0.08 | [10] 0 | [11] -0.042 | [12] -0.228 | [13] -0.182 | [14] -0.009 | [15] 0.04 | [16] 0.003 | [17] 0.02 | [18] 0.158 | [19] 0.094 | [20] 0.018

PIGH (UniProt Q14442)
Chain of UniProt Q14442 (Q14442 whole entry, looked up): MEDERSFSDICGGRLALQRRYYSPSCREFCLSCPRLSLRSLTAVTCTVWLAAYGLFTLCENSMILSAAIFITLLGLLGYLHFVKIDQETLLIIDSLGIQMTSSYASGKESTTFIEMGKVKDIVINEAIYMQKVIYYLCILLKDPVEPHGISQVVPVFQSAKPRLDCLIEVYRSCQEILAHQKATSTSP
inactive: [1] -0.037 | [2] -0.01 | [5] -0.053 | [7] 0.099 | [8] 0.009 | [9] 0.056 | [10] 0.04 | [12] -0.021 | [13] -0.087 | [14] -0.021 | [16] 0.18 | [17] 0.031 | [18] 0.093 | [19] -0.128 | [20] -0.05

POLR3D (UniProt P05423)
Chain of UniProt P05423 (P05423 whole entry, looked up): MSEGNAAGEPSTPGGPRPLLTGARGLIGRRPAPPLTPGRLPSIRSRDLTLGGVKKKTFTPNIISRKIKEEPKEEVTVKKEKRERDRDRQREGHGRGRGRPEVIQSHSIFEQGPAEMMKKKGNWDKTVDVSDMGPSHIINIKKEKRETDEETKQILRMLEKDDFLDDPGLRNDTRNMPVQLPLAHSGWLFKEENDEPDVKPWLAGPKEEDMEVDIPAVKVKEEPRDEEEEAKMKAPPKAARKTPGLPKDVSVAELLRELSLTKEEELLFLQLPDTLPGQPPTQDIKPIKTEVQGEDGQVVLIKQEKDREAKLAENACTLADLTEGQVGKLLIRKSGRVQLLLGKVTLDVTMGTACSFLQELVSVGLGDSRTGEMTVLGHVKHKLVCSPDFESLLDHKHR
active: [12] 1.51
inactive: [1] -0.052 | [2] 0.044 | [3] 0.023 | [4] -0.125 | [5] 1.17 | [6] 0.057 | [7] -0.082 | [8] 0.046 | [9] 0.018 | [10] -0.072 | [11] -0.061 | [13] -0.115 | [14] -0.028 | [15] 0.03 | [16] 0.158 | [18] 0.078 | [19] 0.032

PRKD3 (UniProt O94806)
Chain of UniProt O94806 (O94806 whole entry, looked up): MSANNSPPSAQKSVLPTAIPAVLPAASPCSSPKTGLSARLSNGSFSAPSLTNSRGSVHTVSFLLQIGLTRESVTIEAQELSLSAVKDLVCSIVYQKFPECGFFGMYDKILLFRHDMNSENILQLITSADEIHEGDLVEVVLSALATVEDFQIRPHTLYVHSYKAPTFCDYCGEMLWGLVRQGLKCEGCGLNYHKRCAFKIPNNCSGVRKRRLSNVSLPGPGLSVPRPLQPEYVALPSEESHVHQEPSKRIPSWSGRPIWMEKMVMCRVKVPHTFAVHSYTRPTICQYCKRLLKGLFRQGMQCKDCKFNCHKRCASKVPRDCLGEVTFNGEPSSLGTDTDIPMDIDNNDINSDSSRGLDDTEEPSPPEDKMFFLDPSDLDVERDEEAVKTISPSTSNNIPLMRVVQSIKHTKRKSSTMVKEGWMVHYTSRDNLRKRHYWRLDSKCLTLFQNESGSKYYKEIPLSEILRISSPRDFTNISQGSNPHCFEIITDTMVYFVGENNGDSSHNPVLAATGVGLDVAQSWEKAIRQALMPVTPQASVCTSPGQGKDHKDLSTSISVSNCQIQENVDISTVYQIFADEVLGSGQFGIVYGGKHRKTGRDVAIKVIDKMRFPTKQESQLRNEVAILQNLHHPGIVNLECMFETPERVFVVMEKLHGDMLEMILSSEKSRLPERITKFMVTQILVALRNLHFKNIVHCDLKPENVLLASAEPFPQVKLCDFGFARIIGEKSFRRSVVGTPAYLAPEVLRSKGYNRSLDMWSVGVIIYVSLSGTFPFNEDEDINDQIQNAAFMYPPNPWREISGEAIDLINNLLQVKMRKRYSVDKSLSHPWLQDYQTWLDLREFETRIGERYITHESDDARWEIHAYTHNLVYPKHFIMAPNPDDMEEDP
inactive: [1] -0.011 | [2] -0.231 | [5] -0.258 | [7] -0.079 | [8] 0.006 | [10] -0.062 | [11] -0.565 | [12] -0.263 | [13] -0.285 | [14] -0.213 | [15] 0.34 | [16] 0.096 | [18] 0.021

PRKD2 isoform 3 (UniProt Q9BZL6)
Chain of UniProt Q9BZL6 (Q9BZL6 whole entry, looked up): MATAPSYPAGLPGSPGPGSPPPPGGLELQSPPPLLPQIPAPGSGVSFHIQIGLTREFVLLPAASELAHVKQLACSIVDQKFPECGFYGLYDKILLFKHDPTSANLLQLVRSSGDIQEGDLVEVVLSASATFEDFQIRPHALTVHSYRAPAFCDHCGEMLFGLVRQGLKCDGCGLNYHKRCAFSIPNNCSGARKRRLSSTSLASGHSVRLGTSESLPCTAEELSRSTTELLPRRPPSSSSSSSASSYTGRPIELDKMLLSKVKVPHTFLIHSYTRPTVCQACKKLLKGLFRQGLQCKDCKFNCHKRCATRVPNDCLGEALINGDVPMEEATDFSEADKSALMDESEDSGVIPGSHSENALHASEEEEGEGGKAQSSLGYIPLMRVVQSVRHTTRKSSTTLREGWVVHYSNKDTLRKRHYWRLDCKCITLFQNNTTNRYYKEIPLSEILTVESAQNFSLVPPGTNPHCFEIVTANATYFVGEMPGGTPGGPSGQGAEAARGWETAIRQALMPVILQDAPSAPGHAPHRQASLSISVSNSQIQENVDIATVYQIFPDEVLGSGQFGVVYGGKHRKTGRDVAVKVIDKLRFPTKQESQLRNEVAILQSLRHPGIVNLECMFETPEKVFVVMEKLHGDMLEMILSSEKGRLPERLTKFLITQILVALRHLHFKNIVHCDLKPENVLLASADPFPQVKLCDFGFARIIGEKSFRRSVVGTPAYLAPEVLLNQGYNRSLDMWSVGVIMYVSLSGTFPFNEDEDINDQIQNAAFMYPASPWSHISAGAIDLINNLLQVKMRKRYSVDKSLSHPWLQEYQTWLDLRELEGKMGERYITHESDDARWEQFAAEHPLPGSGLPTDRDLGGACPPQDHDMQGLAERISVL
active: [4] -0.698 | [11] -0.515
inactive: [1] -0.16 | [2] 0.045 | [3] -0.204 | [5] -0.139 | [6] -0.145 | [7] 0.057 | [8] 0.045 | [9] -0.123 | [10] 0.099 | [12] -0.217 | [13] -0.074 | [14] 0 | [15] 0.331 | [16] 0.186 | [18] 0.047 | [19] -0.014

PBX2 (UniProt P40425)
Chain of UniProt P40425 (P40425 whole entry, looked up): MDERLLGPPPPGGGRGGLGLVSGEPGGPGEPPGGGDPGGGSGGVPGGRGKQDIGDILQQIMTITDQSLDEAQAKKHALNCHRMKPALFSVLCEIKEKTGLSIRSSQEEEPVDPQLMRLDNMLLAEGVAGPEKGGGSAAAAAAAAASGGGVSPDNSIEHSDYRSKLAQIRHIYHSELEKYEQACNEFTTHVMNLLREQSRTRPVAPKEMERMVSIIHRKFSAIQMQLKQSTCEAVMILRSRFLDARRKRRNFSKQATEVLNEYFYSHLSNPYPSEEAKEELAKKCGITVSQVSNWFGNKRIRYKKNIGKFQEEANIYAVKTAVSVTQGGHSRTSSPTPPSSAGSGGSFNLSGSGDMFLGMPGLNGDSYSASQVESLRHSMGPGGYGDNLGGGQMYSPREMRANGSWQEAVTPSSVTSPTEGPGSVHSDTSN
inactive: [1] 0.019 | [2] 0.042 | [3] -0.057 | [4] -0.071 | [5] -0.202 | [6] -0.034 | [7] 0.013 | [8] -0.091 | [9] -0.116 | [10] 0.027 | [11] 0.089 | [12] -0.016 | [13] -0.203 | [14] -0.065 | [15] 0.058 | [16] 0.196 | [18] 0.003 | [19] -0.168

PECAM1 (UniProt P16284)
inactive: [1] -0.075 | [2] -0.011 | [3] 0.087 | [4] 0.097 | [5] 0.031 | [6] 0 | [7] -0.019 | [8] -0.013 | [9] 0.015 | [10] 0.022 | [11] 0.005 | [12] 0.092 | [13] 0.034 | [14] 0.053 | [15] -0.13 | [16] -0.057 | [17] 0.033 | [18] -0.039 | [19] -0.064 | [20] -0.023

PTTG1IP (UniProt P53801)
Chain of UniProt P53801 (P53801 whole entry, looked up): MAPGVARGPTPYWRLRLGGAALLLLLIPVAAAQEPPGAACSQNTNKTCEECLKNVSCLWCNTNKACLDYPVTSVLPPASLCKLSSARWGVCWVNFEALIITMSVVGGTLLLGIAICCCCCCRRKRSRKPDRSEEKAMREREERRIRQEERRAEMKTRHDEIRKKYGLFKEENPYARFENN
inactive: [1] -0.105 | [2] -0.053 | [3] -0.061 | [4] 0.054 | [5] -0.002 | [6] -0.099 | [7] 0.036 | [9] 0.036 | [10] -0.012 | [11] -0.033 | [12] 0.026 | [13] -0.222 | [14] 0.065 | [15] 0.12 | [16] -0.077 | [17] -0.017 | [18] 0.083 | [19] 0.017 | [20] 0.07

PIK3C3 (UniProt Q8NEB9)
Chain of UniProt Q8NEB9 (Q8NEB9 whole entry, looked up): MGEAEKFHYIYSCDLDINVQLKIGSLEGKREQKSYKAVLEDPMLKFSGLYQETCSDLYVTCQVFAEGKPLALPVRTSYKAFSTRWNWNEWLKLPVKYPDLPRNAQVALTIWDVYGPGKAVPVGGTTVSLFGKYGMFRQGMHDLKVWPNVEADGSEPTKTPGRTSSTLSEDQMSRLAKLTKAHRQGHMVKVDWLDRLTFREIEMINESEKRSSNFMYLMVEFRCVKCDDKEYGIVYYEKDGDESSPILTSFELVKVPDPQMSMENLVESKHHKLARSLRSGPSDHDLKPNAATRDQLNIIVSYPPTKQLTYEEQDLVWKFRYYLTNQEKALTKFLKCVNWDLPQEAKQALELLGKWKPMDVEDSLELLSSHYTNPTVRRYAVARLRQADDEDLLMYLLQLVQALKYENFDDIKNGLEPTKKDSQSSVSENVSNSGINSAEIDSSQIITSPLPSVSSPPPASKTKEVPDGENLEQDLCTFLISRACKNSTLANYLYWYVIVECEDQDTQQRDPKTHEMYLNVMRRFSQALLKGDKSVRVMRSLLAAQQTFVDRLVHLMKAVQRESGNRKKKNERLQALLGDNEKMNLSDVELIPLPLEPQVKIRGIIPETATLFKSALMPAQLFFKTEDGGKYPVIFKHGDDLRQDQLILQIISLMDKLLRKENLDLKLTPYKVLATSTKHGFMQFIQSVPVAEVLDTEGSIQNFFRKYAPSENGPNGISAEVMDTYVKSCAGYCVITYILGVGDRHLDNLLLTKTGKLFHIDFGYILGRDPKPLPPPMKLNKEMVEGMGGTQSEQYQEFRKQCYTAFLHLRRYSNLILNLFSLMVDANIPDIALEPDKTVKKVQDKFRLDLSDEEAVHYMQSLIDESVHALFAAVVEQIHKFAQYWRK
inactive: [1] 0.065 | [2] -0.011 | [3] 0.043 | [4] -0.039 | [5] -0.04 | [6] 0.202 | [7] -0.035 | [8] -0.006 | [9] 0.047 | [10] 0.042 | [11] 0.068 | [12] 0.117 | [13] -0.018 | [14] -0.015 | [15] -0.03 | [16] -0.038 | [17] -0.038 | [18] 0.051 | [19] 0.078 | [20] -0.041
